Source: PubChem BioAssay (EPA / NIEHS)
Inconclusive results are not listed. The source made the active and inactive calls. How the source made its calls: active means hit-call score of the fitted dose curve at least 0.9, where 1 is the maximum; inconclusive means response in the unintended direction; inactive means score below 0.9.

Columns and labels:
[1] = molecular target: rat Somatostatin Receptor (SST), Sstr1 (gene 25033) (UniProt P28646); experiment: NVS_GPCR_rSST: NovaScreen (NVS) G Protein-Coupled Receptor Assay for rat Somatostatin Receptor (SST) (AID 2283314)
Summary of the method: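 Single-concentration duplicate screen (25 uM), then concentration-response up to 50 uM for chemicals passing a threshold such as 30% inhibition. Membranes came from rat forebrain. Binding was measured 1 h post-dose by filter radiodetection and scintillation, relative to DMSO.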

[2] = molecular target: rat Opioid Receptor, Non-selective Binding, Oprm1 (gene 25601) (UniProt P33535); experiment: NVS_GPCR_rOpiate_NonSelective: NovaScreen (NVS) G Protein-Coupled Receptor Assay for rat Opioid Receptor, Non-selective Binding (AID 2283318)
Summary of the method: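 Filter-based radioligand displacement using rat forebrain membrane preparations, measured 1.5 h post-dosing. Single-concentration duplicate screen at 25 uM, follow-up in concentration series; activity taken as signal loss relative to DMSO.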

[3] = molecular target: human Peripheral-type Benzodiazepine Receptor (PBR), TSPO (gene 706) (UniProt P30536); experiment: NVS_MP_hPBR: NovaScreen (NVS) Membrane Protein Assay for human Peripheral-type Benzodiazepine Receptor (PBR) (AID 2283331);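 further: hits reduce radioligand binding relative to DMSO baseline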
Summary of the method: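 Cell-free radioligand displacement, human colonic membranes, 1 h exposure. Filter radiodetection read-out. Single-concentration duplicates (25 uM), then concentration-response for actives; DMSO negative control.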

NCBI gene 24521 = experiment: NVS_IC_rKATPCh: NovaScreen (NVS) Ion Channel Assay for rat Potassium Channel, ATP-Sensitive (KATPCh) (AID 2283319)
Summary of the method: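 Primary duplicate screen at 25 uM, then singleton concentration series to 50 uM maximum, in a rat cortex membrane radioligand displacement assay. Binding measured by filtration and scintillation 2 h post-dose; DMSO baseline.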

[4] = molecular target: bovine Gamma-Aminobutyric Acid Type A Receptor BDZ, alpha 1 site (GABARa1), GABRA1 (gene 780973) (UniProt P08219); experiment: NVS_LGIC_bGABARa1: NovaScreen (NVS) Ligand-Gated Ion Channel Assay for bovine Gamma-Aminobutyric Acid Type A Receptor BDZ, alpha 1 site (GABARa1) (AID 2283321)
Summary of the method: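 Bovine cortex membrane preparation, benzodiazepine site on GABA-A alpha1; specific radioligand displacement read after 0.75 h by filtration and scintillation. Screen at 25 uM, then singleton titrations up to 50 uM; DMSO baseline.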

[5] = molecular target: human Serotonin, 5-Hydroxytryptamine Receptor 3 (5HT3), HTR3A (gene 3359) (UniProt P46098); experiment: NVS_LGIC_h5HT3: NovaScreen (NVS) Ligand-Gated Ion Channel Assay for human Serotonin, 5-Hydroxytryptamine Receptor 3 (5HT3) (AID 2283325)
Summary of the method: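 Initially tested at 25 uM in duplicate, then up to 50 uM in concentration-response for actives, compounds competed with a radioligand for HEK293-derived human 5-HT3 receptor. Bound counts were measured by filtration and scintillation at 1 h; loss of signal versus DMSO.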

[6] = molecular target: rat Glutamate, NMDA Agonist Site (GluNMDA), Grin1 (gene 24408) (UniProt P35439); experiment: NVS_LGIC_rGluNMDA_Agonist: NovaScreen (NVS) Ligand-Gated Ion Channel Assay for rat Glutamate, NMDA Agonist Site (GluNMDA) (AID 2283327)
Summary of the method: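 Radioligand displacement at the agonist site on rat forebrain membrane preparations, read by filter scintillation after 1 h. Chemicals were first run at 25 uM in duplicate; those passing threshold were titrated to a 50 uM maximum.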

[7] = molecular target: rat Vasopressin 1 Receptor (V1), Avpr1a (gene 25107) (UniProt P30560); experiment: NVS_GPCR_rV1: NovaScreen (NVS) G Protein-Coupled Receptor Assay for rat Vasopressin 1 Receptor (V1) (AID 2283316)
Summary of the method: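 Concentration-response up to 50 uM for chemicals passing a threshold such as 30% inhibition in an initial duplicate 25 uM screen. Displacement of radioligand from rat liver membranes measured after 1.5 h by filtration and scintillation.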

[8] = NVS_IC_rCaDHPRCh_L: NovaScreen (NVS) Ion Channel Assay for rat Calcium Channel, Type L, Dihydropyridine Site (CaDHPRCh_L) (AID 2283320)
Summary of the method: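 Rat cortex membrane preparation; dihydropyridine-site radioligand displacement read 1 h post-dose by filtration and scintillation. Primary single-point screen 25 uM in duplicate, then concentration series to 50 uM maximum; DMSO as negative control.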

[9] = molecular target: Sodium channel protein type 1 subunit alpha (Rattus norvegicus) (UniProt P04774); experiment: NVS_IC_rNaCh_site2: NovaScreen (NVS) Ion Channel Assay for rat Sodium Channel, Site 2 (NaCh) (AID 2283322);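 further: hit means loss of radioligand binding signal relative to DMSO so AC50 marks displacement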
Summary of the method: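 Initial duplicate single-point testing at 25 uM, followed by concentration-response runs for actives. Binding of radioligand to rat forebrain membranes quantified after 1 h via filter-based radiodetection.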

[10] = molecular target: Voltage-gated inwardly rectifying potassium channel KCNH2 (Homo sapiens) (UniProt Q12809); experiment: NVS_IC_hKhERGCh: NovaScreen (NVS) Ion Channel Assay for human Potassium Channel ERG (KhERGCh) (AID 2283333)
Summary of the method: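 Membranes from CHO cells expressing human ERG; displacement of radioligand measured by filtration and scintillation after 0.75 h. Single-concentration duplicate screen at 25 uM, then concentration-response for actives; DMSO baseline.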

[11] = molecular target: human Androgen Receptor (AR), AR (gene 367) (UniProt P10275); experiment: NVS_NR_hAR: NovaScreen (NVS) Nuclear Receptor Binding Assay for human Androgen Receptor (AR) (AID 2283332)
Summary of the method: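 LnCAP cell-free extract; radioligand displacement read by scintillation counting after 20 h. Primary screen single concentration 25 uM in duplicate, actives then run as concentration series; loss-of-signal fitted relative to DMSO baseline.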

[12] = molecular target: human Neonicotinoid receptor (NNR), CHRNA2 (gene 1135) (UniProt Q15822); experiment: NVS_LGIC_hNNR_NBungSens: NovaScreen (NVS) Ligand-Gated Ion Channel Assay for human Neonicotinoid receptor (NNR) (AID 2283313)
Summary of the method: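 Compounds first screened in duplicate at 25 uM, then actives re-tested in single-replicate dose series up to 50 uM. Binding measured as displacement of specific radioligand from neuroblastoma membrane receptors after 2 h, scintillation read on filters.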

[13] = molecular target: rat Gamma-Aminobutyric Acid Type A Receptor, Non-Selective (GABAR-NonSelective), Gabra1 (gene 29705) (UniProt P62813); experiment: NVS_LGIC_rGABAR_NonSelective: NovaScreen (NVS) Ligand-Gated Ion Channel Assay for rat Gamma-Aminobutyric Acid Type A Receptor, Non-Selective (GABAR-NonSelective) (AID 2283326)
Summary of the method: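 Compounds were first screened in duplicate at 25 uM, with actives run as singleton concentration series (max 50 uM). Binding of a radioligand to rat whole-brain GABA-A preparation was measured by filtration and scintillation counting after 1 h, DMSO baseline.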

[14] = molecular target: rat Oxytocin Receptor (OXT), Oxtr (gene 25342) (UniProt P70536); experiment: NVS_GPCR_rOXT: NovaScreen (NVS) G Protein-Coupled Receptor Assay for rat Oxytocin Receptor (OXT) (AID 2283330)
Summary of the method: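 Binding to rat uterine membrane receptor was followed by scintillation counting of filter-trapped radioligand after 1 h. A 25 uM duplicate single-point screen preceded concentration series with a top of 50 uM. Signal loss was analysed relative to DMSO.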

Sequence of human Androgen Receptor (AR), AR (gene 367) (P10275 whole entry, looked up): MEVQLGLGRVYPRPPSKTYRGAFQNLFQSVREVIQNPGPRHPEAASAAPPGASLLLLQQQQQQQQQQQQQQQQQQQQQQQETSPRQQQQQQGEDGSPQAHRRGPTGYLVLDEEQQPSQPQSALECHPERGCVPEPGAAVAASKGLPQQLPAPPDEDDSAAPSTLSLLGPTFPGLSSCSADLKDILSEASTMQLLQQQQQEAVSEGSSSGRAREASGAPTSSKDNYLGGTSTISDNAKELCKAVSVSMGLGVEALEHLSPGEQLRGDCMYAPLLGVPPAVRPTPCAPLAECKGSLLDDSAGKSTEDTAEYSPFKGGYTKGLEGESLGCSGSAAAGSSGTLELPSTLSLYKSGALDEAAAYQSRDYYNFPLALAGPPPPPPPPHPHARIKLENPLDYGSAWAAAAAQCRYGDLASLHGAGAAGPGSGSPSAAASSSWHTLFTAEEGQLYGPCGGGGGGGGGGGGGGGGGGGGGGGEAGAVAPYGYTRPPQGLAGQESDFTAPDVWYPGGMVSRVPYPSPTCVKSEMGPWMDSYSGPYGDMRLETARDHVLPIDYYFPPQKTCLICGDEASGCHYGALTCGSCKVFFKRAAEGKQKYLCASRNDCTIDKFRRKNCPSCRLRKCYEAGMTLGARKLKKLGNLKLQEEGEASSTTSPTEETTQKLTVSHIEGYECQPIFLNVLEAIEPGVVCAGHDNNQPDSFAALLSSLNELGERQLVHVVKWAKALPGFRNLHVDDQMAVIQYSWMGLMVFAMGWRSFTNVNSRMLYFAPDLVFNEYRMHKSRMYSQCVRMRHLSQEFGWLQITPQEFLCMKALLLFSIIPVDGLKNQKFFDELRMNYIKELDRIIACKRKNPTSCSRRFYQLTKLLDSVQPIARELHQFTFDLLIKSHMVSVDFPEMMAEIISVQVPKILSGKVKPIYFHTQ
Sequence of human Serotonin, 5-Hydroxytryptamine Receptor 3 (5HT3), HTR3A (gene 3359) (P46098 whole entry, looked up): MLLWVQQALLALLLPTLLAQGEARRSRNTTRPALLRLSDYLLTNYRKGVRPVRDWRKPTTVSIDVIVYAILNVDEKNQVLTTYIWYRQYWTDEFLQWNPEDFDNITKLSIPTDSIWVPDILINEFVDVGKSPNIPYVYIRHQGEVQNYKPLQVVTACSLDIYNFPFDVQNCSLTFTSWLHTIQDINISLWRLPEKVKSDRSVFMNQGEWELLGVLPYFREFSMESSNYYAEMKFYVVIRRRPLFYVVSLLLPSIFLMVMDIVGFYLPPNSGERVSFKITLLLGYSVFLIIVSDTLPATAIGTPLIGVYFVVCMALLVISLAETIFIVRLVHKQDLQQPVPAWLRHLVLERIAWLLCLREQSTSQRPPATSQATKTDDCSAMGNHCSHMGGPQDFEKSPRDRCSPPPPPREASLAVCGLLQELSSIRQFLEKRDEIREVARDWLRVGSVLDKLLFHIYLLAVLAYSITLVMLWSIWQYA
Sequence of Voltage-gated inwardly rectifying potassium channel KCNH2 (Homo sapiens) (Q12809 whole entry, looked up): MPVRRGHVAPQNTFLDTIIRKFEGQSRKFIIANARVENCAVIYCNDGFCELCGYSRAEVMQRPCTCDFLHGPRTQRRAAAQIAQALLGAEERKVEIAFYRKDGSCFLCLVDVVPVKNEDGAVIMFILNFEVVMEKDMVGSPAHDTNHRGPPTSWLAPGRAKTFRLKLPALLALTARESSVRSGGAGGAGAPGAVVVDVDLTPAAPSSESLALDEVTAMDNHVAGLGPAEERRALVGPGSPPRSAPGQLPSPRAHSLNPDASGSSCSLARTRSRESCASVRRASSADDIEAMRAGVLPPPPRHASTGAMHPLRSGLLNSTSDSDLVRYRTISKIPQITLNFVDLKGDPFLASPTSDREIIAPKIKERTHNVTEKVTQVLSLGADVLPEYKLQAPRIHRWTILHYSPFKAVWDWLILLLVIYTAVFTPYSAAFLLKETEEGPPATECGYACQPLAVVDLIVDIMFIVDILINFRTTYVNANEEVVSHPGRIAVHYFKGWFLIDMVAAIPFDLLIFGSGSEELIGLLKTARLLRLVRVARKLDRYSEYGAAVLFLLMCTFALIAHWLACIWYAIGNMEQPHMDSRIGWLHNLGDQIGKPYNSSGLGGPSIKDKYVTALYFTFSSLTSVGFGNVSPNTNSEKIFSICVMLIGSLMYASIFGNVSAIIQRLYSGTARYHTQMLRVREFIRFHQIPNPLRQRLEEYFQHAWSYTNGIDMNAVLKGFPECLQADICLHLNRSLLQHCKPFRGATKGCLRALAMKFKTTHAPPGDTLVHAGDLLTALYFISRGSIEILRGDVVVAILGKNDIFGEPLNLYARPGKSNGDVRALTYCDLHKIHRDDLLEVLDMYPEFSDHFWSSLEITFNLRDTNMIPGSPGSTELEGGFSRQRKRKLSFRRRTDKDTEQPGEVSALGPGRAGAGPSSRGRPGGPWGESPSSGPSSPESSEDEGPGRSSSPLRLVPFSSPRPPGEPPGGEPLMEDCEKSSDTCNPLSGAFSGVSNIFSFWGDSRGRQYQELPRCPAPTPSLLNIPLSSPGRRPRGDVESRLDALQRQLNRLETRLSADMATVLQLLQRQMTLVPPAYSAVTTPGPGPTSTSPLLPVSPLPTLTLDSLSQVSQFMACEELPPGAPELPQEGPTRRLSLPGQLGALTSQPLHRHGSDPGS
Sequence of rat Opioid Receptor, Non-selective Binding, Oprm1 (gene 25601) (P33535 whole entry, looked up): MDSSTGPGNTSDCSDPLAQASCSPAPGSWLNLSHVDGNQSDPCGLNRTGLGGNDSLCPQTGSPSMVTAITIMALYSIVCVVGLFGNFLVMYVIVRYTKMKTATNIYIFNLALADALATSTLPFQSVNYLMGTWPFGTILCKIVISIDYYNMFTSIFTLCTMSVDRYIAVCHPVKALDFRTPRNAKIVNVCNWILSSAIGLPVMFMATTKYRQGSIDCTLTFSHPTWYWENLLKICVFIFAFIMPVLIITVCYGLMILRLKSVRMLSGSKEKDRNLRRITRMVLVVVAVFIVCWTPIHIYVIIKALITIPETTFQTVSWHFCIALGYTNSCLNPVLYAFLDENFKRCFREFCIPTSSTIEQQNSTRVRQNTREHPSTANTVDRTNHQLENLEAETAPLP
Sequence of bovine Gamma-Aminobutyric Acid Type A Receptor BDZ, alpha 1 site (GABARa1), GABRA1 (gene 780973) (P08219 whole entry, looked up): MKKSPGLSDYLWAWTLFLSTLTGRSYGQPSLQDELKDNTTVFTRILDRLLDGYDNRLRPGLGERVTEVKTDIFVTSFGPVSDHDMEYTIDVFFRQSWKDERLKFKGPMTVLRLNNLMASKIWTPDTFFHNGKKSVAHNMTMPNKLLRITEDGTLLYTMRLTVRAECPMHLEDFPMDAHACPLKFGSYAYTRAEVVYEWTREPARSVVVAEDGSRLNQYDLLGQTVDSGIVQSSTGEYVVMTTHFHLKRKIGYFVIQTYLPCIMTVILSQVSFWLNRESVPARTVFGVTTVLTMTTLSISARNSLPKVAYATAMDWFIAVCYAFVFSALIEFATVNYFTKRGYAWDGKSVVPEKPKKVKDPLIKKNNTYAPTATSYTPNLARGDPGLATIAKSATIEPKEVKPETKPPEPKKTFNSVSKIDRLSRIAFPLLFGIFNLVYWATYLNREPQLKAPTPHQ
Sequence of human Peripheral-type Benzodiazepine Receptor (PBR), TSPO (gene 706) (P30536 whole entry, looked up): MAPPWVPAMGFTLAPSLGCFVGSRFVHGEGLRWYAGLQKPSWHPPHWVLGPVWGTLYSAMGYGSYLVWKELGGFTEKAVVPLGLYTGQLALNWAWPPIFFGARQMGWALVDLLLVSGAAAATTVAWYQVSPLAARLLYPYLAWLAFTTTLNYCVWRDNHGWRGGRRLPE
Sequence of rat Oxytocin Receptor (OXT), Oxtr (gene 25342) (P70536 whole entry, looked up): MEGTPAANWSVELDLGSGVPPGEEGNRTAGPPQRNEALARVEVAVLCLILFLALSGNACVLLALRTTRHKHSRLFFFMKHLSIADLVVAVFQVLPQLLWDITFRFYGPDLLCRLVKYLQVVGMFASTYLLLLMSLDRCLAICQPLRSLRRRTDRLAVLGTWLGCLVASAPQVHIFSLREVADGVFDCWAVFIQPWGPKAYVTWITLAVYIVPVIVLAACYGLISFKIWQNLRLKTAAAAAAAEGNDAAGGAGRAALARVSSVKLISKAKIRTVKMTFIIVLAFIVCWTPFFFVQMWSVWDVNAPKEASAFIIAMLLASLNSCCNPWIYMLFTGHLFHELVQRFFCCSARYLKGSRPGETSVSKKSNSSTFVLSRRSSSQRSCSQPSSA
Sequence of rat Vasopressin 1 Receptor (V1), Avpr1a (gene 25107) (P30560 whole entry, looked up): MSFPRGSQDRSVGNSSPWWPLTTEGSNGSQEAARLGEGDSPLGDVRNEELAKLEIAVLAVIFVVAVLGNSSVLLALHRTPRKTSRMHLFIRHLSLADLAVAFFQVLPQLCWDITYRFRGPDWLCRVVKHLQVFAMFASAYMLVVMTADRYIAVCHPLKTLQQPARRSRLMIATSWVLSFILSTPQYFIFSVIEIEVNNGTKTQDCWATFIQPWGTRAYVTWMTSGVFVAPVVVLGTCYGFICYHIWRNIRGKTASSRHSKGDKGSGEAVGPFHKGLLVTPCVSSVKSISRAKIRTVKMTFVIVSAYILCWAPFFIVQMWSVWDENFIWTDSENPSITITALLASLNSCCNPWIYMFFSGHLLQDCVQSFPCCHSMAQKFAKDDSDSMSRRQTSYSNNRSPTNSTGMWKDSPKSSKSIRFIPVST
Sequence of rat Somatostatin Receptor (SST), Sstr1 (gene 25033) (P28646 whole entry, looked up): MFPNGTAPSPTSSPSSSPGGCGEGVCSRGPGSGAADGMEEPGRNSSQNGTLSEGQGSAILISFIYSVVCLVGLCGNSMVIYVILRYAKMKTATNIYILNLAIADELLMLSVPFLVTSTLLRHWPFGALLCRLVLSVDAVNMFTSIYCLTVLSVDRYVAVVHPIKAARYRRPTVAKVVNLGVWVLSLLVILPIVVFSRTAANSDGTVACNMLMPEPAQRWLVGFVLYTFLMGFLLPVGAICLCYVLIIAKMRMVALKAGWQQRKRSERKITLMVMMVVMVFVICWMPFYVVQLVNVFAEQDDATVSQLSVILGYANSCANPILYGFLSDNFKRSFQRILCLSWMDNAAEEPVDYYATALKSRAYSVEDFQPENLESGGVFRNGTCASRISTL

Compound: CCOP(=O)(OCC)Oc1nc(Cl)c(Cl)cc1Cl
- AC50 [1]: 6.64 µM (active)
- AC50 [2]: 11.1 µM (active)
- AC50 [3]: 4.32 µM (active)

Compound: CCCC(=NOCC)C1=C(O)CC(CC(C)SCC)CC1=O (stereo not given)
- outcome [2]: inactive

Compound: CCOc1cc(C(C)(C)C)ccc1C1COC(c2c(F)cccc2F)=N1 (stereo not given)
- outcome [2]: inactive
- outcome (NCBI gene 24521): inactive

Compound: CS(=O)(=O)c1cc(C(F)(F)F)ccc1C(=O)c1cnoc1C1CC1
- outcome [4]: inactive
- outcome [5]: inactive

Compound: CC(C)N1C(=O)c2ccccc2NS1(=O)=O
- outcome (NCBI gene 24521): inactive
- outcome [6]: inactive

Compound: CCCCC(C#N)(Cn1cncn1)c1ccc(Cl)cc1 (stereo not given)
- AC50 [7]: 1.98 µM (active)
- outcome [8]: inactive
- AC50 [9]: 25 µM (active)
- outcome [3]: inactive
- outcome [10]: inactive

Compound: COc1cc(OC)nc(NC(=O)NS(=O)(=O)c2ncccc2OCC(F)(F)F)n1
- AC50 [7]: 16.4 µM (active)

Compound: O=C1C2CC=CCC2C(=O)N1SC(Cl)(Cl)Cl (stereo not given)
- AC50 [1]: 5.93 µM (active)

Compound: COP(=S)(OC)SCn1nnc2ccccc2c1=O
- outcome (NCBI gene 24521): inactive
- AC50 [4]: 10.1 µM (active)
- AC50 [3]: 17.5 µM (active)
- AC50 [11]: 10.9 µM (active)

Compound: Cc1ccc(N=CN(C)C=Nc2ccc(C)cc2C)c(C)c1
- outcome [12]: inactive

Compound: Cc1cc(C)nc(Nc2ccccc2)n1
- outcome [9]: inactive

Compound: Nc1c(Cl)c(F)nc(OCC(=O)O)c1Cl
- outcome [4]: inactive

Compound: O=C(Nc1ccccc1-c1ccc(Cl)cc1)c1cccnc1Cl
- outcome [4]: inactive
- outcome [3]: inactive

Compound: CCCCOCN(C(=O)CCl)c1c(CC)cccc1CC
- AC50 [8]: 9.86 µM (active)
- AC50 [3]: 6.37 µM (active)

Compound: CCCN(CC)CC1COC2(CCC(C(C)(C)C)CC2)O1 (stereo not given)
- outcome [2]: inactive
- AC50 [9]: 0.822 µM (active)
- AC50 [10]: 5.15 µM (active)

Compound: Cc1c(COC(=O)[C@@H]2[C@H](/C=C(\Cl)C(F)(F)F)C2(C)C)cccc1-c1ccccc1
- outcome [5]: inactive

Compound: CC1(C)CCC(=Cc2ccc(Cl)cc2)C1(O)Cn1cncn1 (stereo not given)
- outcome [5]: inactive
- AC50 [11]: 0.955 µM (active)

Compound: COC(=O)NS(=O)(=O)c1ccc(N)cc1
- outcome [13]: inactive

Compound: CN=C=S
- outcome [6]: inactive

Compound: O=P(O)(O)CCCl
- outcome [14]: inactive

Compound: CC(C)NC(=O)N1CC(=O)N(c2cc(Cl)cc(Cl)c2)C1=O
- outcome [14]: inactive

Compound: CCCCC(O)(Cn1cncn1)c1ccc(Cl)cc1Cl (stereo not given)
- AC50 [11]: 18 µM (active)
- AC50 [10]: 13.4 µM (active)
